# Screening data: PubChem, National Center for Advancing Translational Sciences (NCATS)
# In the library only some 10% were active in any assay of this set; here they are far more common.
# ALDH1A1 block: qHTS Assay for Inhibitors of Aldehyde Dehydrogenase 1 (ALDH1A1); Purified ALDH1A1, NADH fluorescence, propionaldehyde substrate; Potency, µM (series often up to 75.3 µM), without a hit: at the top dose activity, negative = inhibition, hits mostly inhibitors; 220,000 tested, 7.3% active; AID 1030, 2008;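 note: potency is the fitted concentration of half-maximal effect; plate controls were no enzyme wells and a reference inhibitor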
# Target sequence (P00352 whole entry, looked up): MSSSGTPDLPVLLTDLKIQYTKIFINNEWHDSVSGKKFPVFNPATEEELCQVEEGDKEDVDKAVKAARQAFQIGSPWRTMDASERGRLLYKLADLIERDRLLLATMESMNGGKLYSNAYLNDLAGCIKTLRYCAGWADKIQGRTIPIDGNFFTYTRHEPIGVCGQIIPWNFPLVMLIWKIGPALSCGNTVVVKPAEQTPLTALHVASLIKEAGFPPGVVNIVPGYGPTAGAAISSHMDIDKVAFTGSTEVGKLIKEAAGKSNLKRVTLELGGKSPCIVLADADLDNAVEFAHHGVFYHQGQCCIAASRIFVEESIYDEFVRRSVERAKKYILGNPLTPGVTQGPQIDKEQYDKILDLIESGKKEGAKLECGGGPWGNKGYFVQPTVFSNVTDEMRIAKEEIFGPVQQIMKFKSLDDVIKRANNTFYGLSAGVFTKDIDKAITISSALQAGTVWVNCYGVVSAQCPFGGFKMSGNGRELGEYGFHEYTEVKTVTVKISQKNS
# PNC inhibitor: High Content Assay for Compounds that inhibit the Assembly of the Perinucleolar Compartment; PC3M PTB-GFP, PNC prevalence imaging, 16 h; active compounds read low; activity change (PNC), negative = inhibition, % at 10 µM; 140,000 tested, 3.1% active; AID 2417, 2010;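 active = readout at or below -70, meaning at least 70% loss of cells showing the perinucleolar compartment, a nuclear body marking cancer cells; inconclusive = readout between -30 and a set limit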;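 note: plate controls were DMSO wells for no effect and camptothecin positive control wells for full effect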
#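 PC3M cells stably expressing PTB-GFP, 750–1000 cells/well, treated 16 h at 37 °C with compound (23 nl of library stock), in duplicate. After paraformaldehyde fixation and Hoechst stain, imaged at 20x; PNC prevalence scored by image analysis.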
# 12-hLO inh: qHTS Assay for Inhibitors of 12-hLO (12-human lipoxygenase); AID 1452, 2008; Potency, µM (doses to about 57.1 µM), for inactives: at the highest dose activity change, negative = inhibition, hits mostly inhibitors; purified 12-hLO, xylenol orange hydroperoxide absorbance; 150,000 tested, 0.12% active; active = well fitted inhibition curve with a large enough effect; inconclusive = small, poorly fitted or top-dose-only effect; note: potency is the fitted concentration of half-maximal effect; nearly all actives have a fitted effect of over 55% in size
#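 Hydroperoxide formation by human 12-lipoxygenase from 40 uM arachidonic acid was followed colorimetrically via ferric-xylenol orange complex, using the 573/405 nm absorbance ratio. Enzyme concentration was 150 nM, with 30 min reaction at room temperature.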
# LMNA splice mod: qHTS Assay for Modulators of Lamin A Splicing; AID 1487, 2009; Potency, µM (top dose mostly 46.1 µM), inactives show at the highest dose ratio change, negative = inhibition, usual class: inhibitors; 200,000 tested, 0.01% active; HeLa LMNA splicing GFP/RFP minigene ratio, 48 h; active = well fitted inhibition curve with a large enough effect in the signal ratio, with a control signal flat, not every such curve was filed as active; inconclusive = small, poorly fitted or top-dose-only effect, or effect the other way, or a change in a side signal; the % refers to the signal ratio; note: potency is the fitted concentration of half-maximal effect
#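 S3 HeLa stable clones carrying a lamin A-EGFP splicing minigene plus DsRed2 were seeded at 600 cells/well in Opti-MEM with 2% FBS, pin-dosed and incubated 48 h at 37°C. Acumen cytometry (488 nm) gave the GFP/RFP total-intensity ratio.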
# HPGD inh: qHTS Assay for Inhibitors of HPGD (15-Hydroxyprostaglandin Dehydrogenase). purified HPGD, NADH fluorescence kinetic, PGE2 substrate. Potency, µM, without a hit: at the highest dose activity change, negative = inhibition, actives largely listed as inhibitors. 150,000 tested, 4.3% active; note: potency is the fitted concentration of half-maximal effect
# Target sequence (P15428 whole entry, looked up): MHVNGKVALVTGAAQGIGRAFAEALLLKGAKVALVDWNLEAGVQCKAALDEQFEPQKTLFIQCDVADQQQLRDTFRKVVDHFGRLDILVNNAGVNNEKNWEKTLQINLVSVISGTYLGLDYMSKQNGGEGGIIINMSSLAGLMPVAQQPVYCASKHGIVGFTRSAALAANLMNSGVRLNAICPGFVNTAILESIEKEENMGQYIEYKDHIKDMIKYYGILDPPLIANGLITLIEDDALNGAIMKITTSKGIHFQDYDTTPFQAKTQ
#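 20 nM HPGD preincubated 15 min at room temperature with compound in 50 mM Tris-HCl pH 8, 0.01% Tween 20. Started with 1 mM NAD+ and 30 uM prostaglandin E2; NADH fluorescence (360/450 nm) read 5 times over 30-s intervals, last minus first.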
# Starred values were filed as active, the others as inactive; ? = inconclusive; / = no result given; [ ] = another dose, or the depositor's remark. Unless noted, calls come from the whole dose curve; as a rule, active = well fitted inhibition curve with a large enough effect (not every such curve was filed as active); inconclusive = small, poorly fitted or top-dose-only effect, or another doubt; inactive = no such curve, though single readings can be large or run the other way. Unless noted, % is set by controls: 0 for no effect and ±100 for the full control effect.
SMILES,ALDH1A1 block,PNC inhibitor,12-hLO inh,LMNA splice mod,HPGD inh
O=C(O)c1ccc(CSc2nc(-c3ccc(Cl)cc3)cc(C(F)(F)F)n2)cc1,2.0%,18.4,-1.5%,?,12.6µM*
CC(C)OCCCN1C=C2C(=O)C(C)(OC(=O)C3CCCC3)C(=O)C=C2C=C1c1ccsc1 (stereo unspecified),?,/,-10.0%[11.4 µM],3.9%[9.22 µM],-5.7%
CC(C)(C)C(=O)NC(=S)Nc1ccc(S(=O)(=O)Nc2nccs2)cc1,?,/,/,1.4%[46 µM],/
CCOCC(=O)Nc1ccc(Br)c(C)c1,14.1µM*,/,/,-4.8%[46 µM],/
Cc1ccc2nc(SCC(=O)N3CCN(C(=O)c4ccco4)CC3)[nH]c2c1,?,?,2.7%,-13.2%,-3.2%
C[C@H](NC[C@H](O)CP(=O)(O)Cc1ccccc1)c1ccc(Cl)c(Cl)c1,4.3%,/,-2.3%,/,-2.7%
CC(C)CN(C#N)c1nc(N2CCOCC2)nc(N2CCOCC2)n1,7.94µM*,?,-5.6%,?,-11.3%
COc1ccc(NC(=O)CC2C(=O)N(C)C(=S)N2CCc2ccccc2F)cc1 (stereo unspecified),3.98µM*,/,/,?,/
COc1cc(NS(=O)(=O)c2cnc(N)nc2)cc(OC)c1,/,/,/,8.7%[46 µM],/
CCOC(=O)c1ccc(CC(=O)c2oc3cc(O)ccc3c2C)o1,?,15.7,-21.9%,4.9%,?
CCOC(=O)N1CCc2c(sc(NC(=O)c3ccc(Cl)s3)c2C(N)=O)C1,18.9µM*,38.4,-2.9%,?,31.6µM*
O=c1[nH]c(SCc2ccc(Cl)cc2)nc2ccccc12,5.7%,/,/,/,/
CC(=O)NC1=C(NC2CCS(=O)(=O)C2)C(=O)c2ccccc2C1=O (stereo unspecified),4.0%,-28.4,9.5%,?,11.2µM*
COC(=O)c1ccccc1S(=O)(=O)N(Cc1cc2ccc(OC)cc2[nH]c1=O)CC1CCCO1 (stereo unspecified),2.3%,-97.9*,-10.2%,2.6%,-6.9%
Cc1ccc(NC(=O)c2cc(S(=O)(=O)N3CCCCC3)c[nH]2)cc1N(C)C,/,/,/,8.7%[46 µM],/
COc1ccc(CN2C(=O)CS(=O)CC2=O)cc1OC,8.91µM*,-25.6,0.8%,-9.6%,-12.5%
CCOC(=O)C1CCCN(CCC(=O)Nc2cccc(C)c2)C1 (stereo unspecified),-5.5%,/,/,/,/
COc1ccc(-c2cn3c(n2)sc2cc(C(=O)NC4CCCc5ccccc54)ccc23)cc1 (stereo unspecified),/,/,/,6.6%[46 µM],/
Cc1ccn2c(=O)cc(CSc3nnc(NC(=O)c4ccccc4Cl)s3)nc2c1,/,/,/,12.1%[46 µM],/
Cn1c(=O)[nH]c(Nc2ccc(F)cc2)c([N+](=O)[O-])c1=O,-7.3%,-109.0*,1.0%,4.9%,-29.3%
COc1ccc(-n2c(SCC(=O)Nc3nccs3)nnc2-c2ccoc2C)cc1,-7.6%,-6.8,2.0%,7.0%,-4.9%
CNc1ccc(Br)cc(C(=O)/C=C/c2ccc(OC)cc2OC)c1=O,?,?,-21.6%,?,14.1µM*
CCC(SC1=N/C(=C/c2ccccc2)C(=O)N1c1ccccc1)C(=O)Nc1cc(C)on1 (stereo unspecified),17.8µM*,106.6,-2.9%,?,?
Nc1nc(-c2ccccc2)c(C(=O)Nc2ccccc2)s1,-13.1%,/,/,-20.7%[46 µM],/
CCOC(=O)c1c(C)nc(C)c(C(=O)OCC)c1-c1ccc(O)c(OC)c1,15.8µM*,/,/,/,/
SMILES,ALDH1A1 block,PNC inhibitor,12-hLO inh,LMNA splice mod,HPGD inh
O=C(CCCCCN1C(=O)c2ccccc2C1=O)Nc1nccs1,-0.8%,?,-0.5%,3.8%,7.08µM*
CCN=C(NCC)SC1CC(=O)N(c2ccccc2)C1=O (stereo unspecified),-4.0%,17.7,-4.3%,-2.8%,-9.9%
N#CC1=C(N)SC(N)=C(C#N)C1c1ccoc1,20µM*,?,-26.9%,-16.0%,28.2µM*
CCc1cc2c3c(c1)C(C)CC(C)(C)N3C(=O)C2=O (stereo unspecified),0.316µM*,59.4,-0.3%,?,-11.3%
CN(C)c1ncnc2c1NC1=C(S2)C(=NCCCC(=O)O)CC(C)(C)C1,?,-2.5,-9.2%,-0.6%,-14.1%
Oc1c(C(c2ccccc2F)N2CCN(Cc3ccccc3)CC2)sc2nc(-c3ccco3)nn12 (stereo unspecified),/,/,/,-3.2%[46 µM],/
CCNc1nc(NCC)nc(SCCOc2ccc(C)cc2)n1,?,-113.4*,1.2%,?,-15.2%
Cc1cc(=O)n(-c2ccc(O)cc2)[nH]1,0.794µM*,11.2,-10.7%,8.2%,-9.2%
CC(C)c1ccc2nc(N)sc2c1,7.2%,/,/,?,/
Cc1ccc(-c2csc3n[nH]c(=S)n23)cc1,?,?,?,?,28.2µM*
COCCn1c(SCC(=O)c2ccc(Cl)cc2)nnc1C(C)C,9.46µM*,19.3,-15.2%,2.8%,?
COc1ccc(NC(=O)CCCN2C(=O)/C(=C\c3ccco3)SC2=S)cc1,25.1µM*,-21.3,-4.6%,?,-19.2%
CC1CCCC(NC(=O)COC(=O)c2cc(S(=O)(=O)N3CCCCC3)ccc2N2CCOCC2)C1C (stereo unspecified),10µM*,26.0,-6.7%,8.4%,-8.1%
O=C(Nc1ccc(Cl)cc1)Nc1nnc(SCc2ccc(Cl)cc2)s1,7.2%,-110.8*,-1.9%,-2.8%,-3.1%
Cc1ccc(S(=O)(=O)CCC(=O)OCc2ccc(S(=O)(=O)C(C)C)cc2)cc1,2.51µM*,/,/,5.5%[46 µM],/
Cc1ccc(NC(=O)c2cc(N3C(=O)C=CC3=O)ccc2N2CCOCC2)cc1,0.355µM*,/,/,?,/
COc1ccc2c(c1)CCc1c(C(=O)NCC(C)C)noc1-2,?,/,/,-4.2%[46 µM],/
COC(=O)c1ccc(C23CC2(C(NP(=O)(c2ccccc2)c2ccccc2)c2ccccc2)C3)cc1 (stereo unspecified),31.6µM*,/,-11.5%,/,-19.4%
O=C(NNC1CC(=O)N(c2cccc(Cl)c2)C1=O)c1cccs1 (stereo unspecified),?,18.4,-4.6%,-5.4%,-6.4%
CN1C(=O)Cc2cc(S(=O)(=O)NCc3ccc(Cl)cc3)ccc21,/,/,/,3.3%[46 µM],/
CCCCCn1c(CN2CCN(C(=O)OCC)CC2)nc2c1c(=O)[nH]c(=O)n2C,11.2µM*,?,-1.8%,-7.6%,0.3%
CCCn1c(-c2ccc(F)cc2)n[nH]c1=S,?,-121.4*,-4.4%,0.5%,?
O=C(CN(Cc1ccccc1)S(=O)(=O)c1ccccc1)N/N=C/c1ccc2c(c1)OCO2,?,6.8,-4.6%,1.6%,11.2µM*
